MITF inh: MITF inhibitors, primary screen, biochemical, AlphaScreen, human | Microphthalmia-associated transcription factor (Homo sapiens), O75030 | AlphaScreen MITF homodimerization, bead proximity signal | inhibition, % at 2.6 µM | 650,000 compounds, 0.91% hits | AID 1259374, 2018; in the data active = inhibition above about 50%
TEAD-YAP inh: TEAD-YAP interaction inhibition, primary screen, TEAD-YAP interaction inhibitor project, luminescence, HEK-TIYL cells; TEAD-Gal4/YAP UAS-luciferase luminescence; inhibition, % at 9.12 µM; 640,000 compounds, 1.4% hits; AID 1259422, 2018; in the data active = inhibition above about 32%
GPR151 ag: activators of human GPR151, primary screen, cell-based, PathHunter beta-arrestin, luminescence. G-protein coupled receptor 151 (Homo sapiens), Q8TDV0. PathHunter beta-arrestin GPR151 cells. activation, % at 11.2 µM. 650,000 compounds, 1% hits. AID 1508602, 2020; in the data active = activation above about 4.9%
Target sequence (Q8TDV0 whole entry, looked up): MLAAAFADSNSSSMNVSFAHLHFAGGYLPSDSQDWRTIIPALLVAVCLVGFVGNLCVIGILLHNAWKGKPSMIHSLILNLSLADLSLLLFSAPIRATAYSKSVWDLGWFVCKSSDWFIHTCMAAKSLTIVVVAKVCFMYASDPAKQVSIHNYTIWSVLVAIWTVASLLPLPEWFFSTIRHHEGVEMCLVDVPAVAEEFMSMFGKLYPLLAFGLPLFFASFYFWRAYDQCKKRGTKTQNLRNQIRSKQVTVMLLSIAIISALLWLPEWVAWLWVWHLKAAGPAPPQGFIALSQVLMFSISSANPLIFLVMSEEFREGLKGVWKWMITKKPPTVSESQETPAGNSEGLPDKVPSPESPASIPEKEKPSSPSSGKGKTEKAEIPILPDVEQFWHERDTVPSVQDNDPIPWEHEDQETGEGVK
FBW7 activator: FBW7 E3 ligase activators, primary screen, biochemical, AlphaScreen, human; F-box/WD repeat-containing protein 7 (Homo sapiens), Q969H0; AlphaScreen FBW7–phospho-cyclin E peptide binding, activator screen; AID 1259310, 2017; normalized activity (activation), % at 26.1 µM; 650,000 compounds, 0.13% hits; in the data active = normalized activity above about 1.9%;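 also: purified mutant Fbw7 with reduced substrate affinity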
GPR151 confirm: GPR151 activators, triplicate retest, confirmation, cell-based, PathHunter beta-arrestin, luminescence | shares compounds with GPR151 ag | GPR151 PathHunter beta-arrestin cells, 90 min; % of EA-reagent control over plate median | activation, % at 11.2 µM | 6,700 tested, under 10 active;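 active = mean percent activation across replicates above the confirmation screen cutoff of 4.91%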
GPR119 counter: GPR119 activators in beta-arrestin cells, counter-screen for GPR151 activator project, cell-based, PathHunter beta-arrestin, luminescence, triplicate; AID 1508611, 2020; shares compounds with GPR151 ag; 6,700 compounds, 0.3% hits; 90 min; 0 = compound-well median, 100 = enzyme-acceptor control; activation, % at 11.2 µM;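 active = mean percent activation in the counterscreen above 29.09%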;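 also: counterscreen on off-target GPR119 to flag nonselective hits from the GPR151 activator screen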
Large screens that a line does not name were inactive (follow-up assays come after a bar, where shown). An excerpt weighted towards active compounds, which were near 3.4% of everything screened.

CCCCNC(=O)c1cc(COc2cccc3cnccc23)on1	none
COC(=O)c1ccc(OCc2cccc(F)c2)c(OC)c1	GPR151 ag 5.9 | GPR151 confirm inactive | GPR119 counter inactive
CCN1CCN(S(=O)(=O)c2ccc(OC)c(I)c2)CC1	GPR151 ag 11.4 | GPR151 confirm inactive | GPR119 counter inactive
COc1cc(-c2nc(Nc3ccc(OCc4ccccc4)cc3)c3ccccc3n2)cc(OC)c1OC	none
CC(=O)c1ccc(NC(=O)c2cnn3c(C(F)(F)F)cc(-c4ccco4)nc23)cc1	GPR151 ag 6.8 | GPR151 confirm inactive | GPR119 counter inactive
Nc1cccc(-c2cccc(C(=O)Nc3ccc(N4CCOCC4)cc3)n2)c1	none
COc1cc(OC)nc(CSCC(=O)N2CCN(CC(=O)N3CCOCC3)CC2)n1	GPR151 ag 5.2 | GPR151 confirm inactive | GPR119 counter inactive
COc1ccccc1-c1nc2s/c(=C\c3cccc([N+](=O)[O-])c3)c(=O)n2n1	GPR151 ag 7.8 | GPR151 confirm inactive | GPR119 counter inactive
O=C(Cc1c(O)c2ccccc2[nH]c1=O)NCc1ccccn1	GPR151 ag 5.6 | GPR151 confirm inactive | GPR119 counter inactive
O=C(c1nn2c(C(F)(F)F)cc(-c3cccs3)nc2c1Cl)N1CCCCC1	GPR151 ag 6.4 | GPR151 confirm inactive | GPR119 counter inactive
CCn1c(SCC(=O)c2cccs2)nc2c1c(=O)n(C)c(=O)n2C	GPR151 ag 5.3 | GPR151 confirm inactive | GPR119 counter inactive
Cn1c(CC(=O)NN)nc2ccccc21	GPR151 ag 6.2 | GPR151 confirm inactive | GPR119 counter inactive
c1cncc(CNc2cc(-c3ccc(OC4CCCCO4)cc3)ncn2)c1 (centres undefined)	none
COc1ccc(NC(=O)CN(C)S(=O)(=O)c2ccc(Cl)cc2)cc1Cl	GPR151 ag 10 | GPR151 confirm inactive | GPR119 counter inactive
N/C(=N\S(=O)(=O)c1ccc(Cl)cc1)c1ccccc1	none
Cc1cc(NCc2nc3ccccc3[nH]2)nc(-c2ccccc2)n1	none
O=C(NCCCNc1ccc([N+](=O)[O-])cc1)c1ccc(F)cc1	GPR151 ag 5.7 | GPR151 confirm inactive | GPR119 counter inactive
CCCN1CCN(c2c(-c3ccccc3)c(=O)c2=O)CC1	none
CCOC(=O)c1cc(S(=O)(=O)Nc2cc(OCC)ccc2OCC)cn1C	none
CS(=O)(=O)NCc1nnc(SCc2ccc(F)cc2)n1-c1ccc(F)cc1	none
CCc1ccccc1NC(=S)N(Cc1cccc(Br)c1)CC1CCC(C(=O)O)CC1 (centres undefined)	GPR151 ag 7.9 | GPR151 confirm inactive | GPR119 counter inactive
CC(=O)C1=NN(c2ccc(Cl)cc2)C(c2cccs2)N1c1ccccc1 (centres undefined)	none
CCOC(=O)c1ccc(COC(=O)CNC(C)=O)c(Br)c1	none
CSc1ncccc1C(=O)NCc1cc(-c2ccccc2)on1	none
Cc1nc(NC(C)c2ccccc2)cc(-c2ccccc2F)n1 (centres undefined)	GPR151 ag 5.8 | GPR151 confirm inactive | GPR119 counter inactive
Fc1cc(-c2nc(Nc3ccc(-c4cnco4)cc3)ncc2F)cc(N2CCOCC2)c1	none
O=C1O[C@@H]2C[C@H]3C[C@@H]2[C@@H]1[C@H]3C(=O)N1CCC(Cc2ccccc2)CC1	none
O=C1NC(=S)NC(=O)C1=Cc1ccc(-c2ccc(N3CCCCC3)c([N+](=O)[O-])c2)o1	GPR151 ag 12 | GPR151 confirm inactive | GPR119 counter inactive
CCOC(=O)c1ccc(NC(=O)/C(=C/c2cccc(Br)c2)NC(=O)c2ccco2)cc1	none
NC(=O)c1ccc(-c2cc(NCCc3ccc(O)cc3)nc(N)n2)cc1	none

Source: PubChem
